# The supplement of paper PMC12645437, “Orthogonal IMiD-Degron Pairs Induce Selective Protein Degradation in Cells” (ACS Chemical Biology, 2025)
# In all, about 8,300 sequences were measured (“log2 fold change of degron read counts, EGFP-low vs EGFP+ sorted cells (limma voom), compound-induced degradation”: median about -1.1, highest 2% from about 3.2 on). The full list was thinned out, with the highest values kept by preference.
# T1: CRBN, Q96SW2
# T1 chain: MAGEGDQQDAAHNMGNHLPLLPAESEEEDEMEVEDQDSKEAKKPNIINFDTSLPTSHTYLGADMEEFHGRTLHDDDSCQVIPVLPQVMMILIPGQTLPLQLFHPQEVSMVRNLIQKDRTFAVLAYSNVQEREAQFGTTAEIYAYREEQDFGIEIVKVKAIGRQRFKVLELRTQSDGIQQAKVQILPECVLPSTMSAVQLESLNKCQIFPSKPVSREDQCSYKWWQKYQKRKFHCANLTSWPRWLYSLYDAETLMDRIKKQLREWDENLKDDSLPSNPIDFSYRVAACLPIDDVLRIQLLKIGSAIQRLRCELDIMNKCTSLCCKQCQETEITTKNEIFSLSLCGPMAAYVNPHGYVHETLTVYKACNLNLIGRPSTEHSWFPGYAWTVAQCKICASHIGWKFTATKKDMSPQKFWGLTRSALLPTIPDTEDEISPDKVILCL
# B1: 46F_47Y_49E_50I_52G_53A_54F_55F_67L_, Q9UKT9 (peptide)
# chain: FYCEICGAFFTQKGNLLRHIKL
# B2: 46F_47F_49E_50I_52G_53A_54R_55F_67L_, Q9UKT9 (peptide)
# chain: FFCEICGARFTQKGNLLRHIKL
# B3: 46F_47C_49E_50I_52G_53A_54F_55F_67L_, Q9UKT9 (peptide)
# chain: FCCEICGAFFTQKGNLLRHIKL
# B4: 46F_47T_49E_50I_52G_53A_54R_55F_67L_, Q9UKT9 (peptide)
# chain: FTCEICGARFTQKGNLLRHIKL
# B5: 46F_47E_49E_50I_52G_53A_54L_55F_67L_, Q9UKT9 (peptide)
# chain: FECEICGALFTQKGNLLRHIKL
# B6: 46F_47E_49E_50I_52G_53A_54R_55F_67L_, Q9UKT9 (peptide)
# chain: FECEICGARFTQKGNLLRHIKL
# B7: 46F_47W_49E_50I_52G_53A_54R_55F_67L_, Q9UKT9 (peptide)
# chain: FWCEICGARFTQKGNLLRHIKL
# B8: 46F_47A_49E_50I_52G_53A_54F_55F_67L_, Q9UKT9 (peptide)
# chain: FACEICGAFFTQKGNLLRHIKL
# B9: 46F_47W_49E_50I_52G_53A_54L_55F_67L_, Q9UKT9 (peptide)
# chain: FWCEICGALFTQKGNLLRHIKL
# Target: T1, CRBN, Q96SW2
# Experiment: log2 fold change of degron read counts, EGFP-low vs EGFP+ sorted cells (limma voom), compound-induced degradation; higher = more compound-induced degradation of the degron-EGFP fusion; degrons are variants of IKZF1/3 zinc finger 2; compound dose not given here
# Settings: Jurkat, 18 h
# [1] = compound: compound 19 (5-tert-butyl-thalidomide)
# [2] = compound: compound 22 (5-morpholino-thalidomide)
# [3] = compound: compound 33 (diphenyl IMiD analogue)
# 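Note: pooled lentiviral library of zinc finger degron-EGFP fusions in mCherry-positive Jurkat cells, FACS-sorted after compound exposure, with degron abundance counted by next-generation sequencing.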
Sequence,log2 fold change of degron read counts [1],log2 fold change of degron read counts [2],log2 fold change of degron read counts [3],log2 fold change of degron read counts (compound: thalidomide)
B1,3.38,3.27,2.4,-0.228
B2,3.53,3.66,1.66,1.89
B3,0.678,-0.0744,1.4,-0.2
B4,1.84,3.12,1.85,3.23
B5,-2.06,-1.77,0.784,1.34
B6,1.13,-0.528,1.59,3.55
B7,3.43,3.51,1.48,1.46
B8,2.61,0.556,-0.131,-0.84
B9,2.93,2.99,2.06,-0.0847
